# “And” between values parts separate entries of the source, which are not always exact repeats. Identical values can stand only once. Hit rate of the full screen: of about 400,000 compounds, about 2,200 (0.55%) were called active. A call without a number means that no potency is given here. Another 1% or so got no clear call; they are omitted. The call rests on the fitted dose curve; in most records, active means well fitted inhibition curve with a large enough effect; inconclusive means small, poorly fitted or top-dose-only effect, or another doubt; inactive means no such curve, though single readings can be large or run the other way. Many of the other results were omitted from the sample, so actives are more common in it than they were.
# Molecular target: DNA polymerase kappa (Homo sapiens) (UniProt Q9UBT6)
# Assay: qHTS for Inhibitors of Polymerase Kappa
# Settings: purified Pol kappa, fluorescent DNA synthesis assay, 10 min; series mostly up to 107 µM
# In short: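 Readout: fluorescence, taken kinetically at 0 and 10 min. Conditions: 10 nM Pol kappa, 15 min RT compound preincubation, 50 nM substrate final. Controls: enzyme-free buffer wells.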
# Potency means the concentration at half of the fitted maximal effect.
# Sequence of DNA polymerase kappa (Homo sapiens) (Q9UBT6 whole entry, looked up): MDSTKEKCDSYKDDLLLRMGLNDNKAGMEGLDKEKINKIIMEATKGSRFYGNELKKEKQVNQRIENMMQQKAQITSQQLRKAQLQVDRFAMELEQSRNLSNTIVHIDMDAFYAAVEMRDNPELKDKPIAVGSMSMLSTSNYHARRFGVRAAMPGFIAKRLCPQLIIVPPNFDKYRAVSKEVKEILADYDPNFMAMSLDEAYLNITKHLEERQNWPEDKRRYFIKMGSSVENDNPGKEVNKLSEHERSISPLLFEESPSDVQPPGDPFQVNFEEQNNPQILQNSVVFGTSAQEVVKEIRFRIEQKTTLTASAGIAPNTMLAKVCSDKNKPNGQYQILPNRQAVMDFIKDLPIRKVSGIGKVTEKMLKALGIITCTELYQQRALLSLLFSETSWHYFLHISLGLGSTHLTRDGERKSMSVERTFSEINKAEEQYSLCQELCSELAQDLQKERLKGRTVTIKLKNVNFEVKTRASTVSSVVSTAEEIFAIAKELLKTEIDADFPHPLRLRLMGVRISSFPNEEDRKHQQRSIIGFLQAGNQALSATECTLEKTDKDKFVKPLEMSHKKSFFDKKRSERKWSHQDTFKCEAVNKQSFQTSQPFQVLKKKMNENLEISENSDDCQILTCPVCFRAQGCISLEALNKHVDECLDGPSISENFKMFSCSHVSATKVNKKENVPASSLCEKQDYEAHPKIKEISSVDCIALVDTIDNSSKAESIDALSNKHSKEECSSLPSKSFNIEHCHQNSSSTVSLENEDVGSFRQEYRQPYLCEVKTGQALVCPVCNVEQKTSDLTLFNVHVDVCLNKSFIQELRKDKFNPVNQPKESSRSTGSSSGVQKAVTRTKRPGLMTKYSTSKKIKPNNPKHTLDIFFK
SMILES,Potency,"activity, negative = inhibition"
CC(=O)c1sc2nc(SCC(=O)N3CCCCC3)[nH]c(=O)c2c1C,79.4 µM (active),–
CCc1ccc2oc(-c3ccc(C)c(NC(=O)/C=C/c4ccco4)c3)nc2c1,inactive,–
NC(=O)Nc1ccc(/C=C/c2ccnc3ccccc23)cc1,inactive,–
O=c1c(-c2cccs2)nc2cnc(Oc3ccccc3)nc2n1-c1ccccc1,inactive,–
O=C(O)c1ccc(NN=CC2=C(N3CCOCC3)/C(=C/c3ccccc3)CC2)cc1,28.2 µM (active),–
COC(=O)c1ccc2c(c1)N(CC(=O)Nc1ccc(C)c(C)c1)C(=O)c1ccccc1S2,–,-9.25% [at 60.1 µM] (inactive)
COC(=O)c1ccccc1NS(=O)(=O)c1ccc2c(c1)CCCN2C(C)=O,inactive,–
OCC(O)C(O)C(O)C(O)C=Nc1ccc(/C=C/c2ccnc3ccccc23)cc1 (stereo not drawn),inactive,–
CC(C)c1ccc(Cn2c(COc3ccccc3)nc3ccccc32)cc1,inactive,–
COC(=O)N1CCC[C@@]2(CCN(C(=O)NC(C)C)C2)C1,inactive,–
CN(C)c1ccc(/C=C/C=C/c2ccnc3ccccc23)cc1,inactive,–
CC(=O)c1ccc(S(=O)(=O)N2CCN(C(=O)/C=C/c3ccc4ccccc4n3)CC2)cc1,79.4 µM (active),–
CCOc1ccc(NC(=O)Cn2c(C)ccc(C#N)c2=O)cc1,inactive,–
O=C1COc2c1ccc(O)c2O,25.1 µM (active),–
O=C(COC(=O)c1cc(S(=O)(=O)N2CCOCC2)ccc1Cl)NCCc1ccccc1,inactive,–
O=c1ccc2c(-c3ccccc3S(=O)(=O)O)c3ccc(O)c(O)c3oc-2c1O,0.708 µM (active),–
COc1ccccc1OCCOc1ccc(/C=C2\C(=N)N3N=C(C)SC3=NC2=O)cc1,inactive,–
COc1ccc(OCc2n[nH]c(=S)n2N)cc1,inactive,–
CC1C(O)CC2C(C(=O)O)=CO[C@@H](O[C@H]3OC(CO)C(O)C(O)C3O)C21 (stereo partly drawn),inactive,–
COc1ccc(CNc2ncncc2-c2ccccc2OC)c(OC)c1,–,-3.98% [at 60.1 µM] (inactive)
CCOc1ccc(NC(=O)c2ccc(NC(=O)COC(=O)c3ccc(NC(=O)CC#N)cc3)cc2)cc1,22.4 µM (active),–
CC(C)(C)c1ccc(C(=O)C[n+]2cccc3cc(Cl)ccc32)cc1,inactive,–
CN(C)c1ccc(/C=C/c2sc3ccccc3[n+]2CCCCBr)cc1,inactive,–
COc1ccccc1CNc1nc(-c2c(C)noc2C)nc2ccccc12,inactive,–
O=C(Nc1cccc(F)c1)N1CC2(CCN(C(=O)c3cnccn3)CC2)C1,inactive,–
CCC(C)N(c1ccc(/C=C/c2ccnc3ccccc23)cc1)C(C)CC (stereo not drawn),inactive,–

SMILES,Potency,"activity, negative = inhibition"
CCC(C)Cn1c(O)cc2nn(-c3nc4ccccc4s3)c(=O)c-2c1C (stereo not drawn),25.1 µM (active),–
CC(=O)c1ccc(NC(=O)CSc2nnc(NC(=O)Nc3ccccc3)s2)cc1,–,5.47% [at 60.1 µM] (inactive)
C[C@H]1CCC[C@@]2(C)CCCC[C@]12O,inactive,–
Cc1ccccc1NC(=O)Cn1c(=O)n(CCc2ccccc2)c(=O)c2ccccc21,inactive,–
COc1ccccc1-n1c(=S)[nH]c2c(sc(=S)n2-c2ccc(C)cc2C)c1=O,inactive,–
OCCC(O)CO (stereo not drawn),inactive,–
CC(C)(C)OC(=O)N(Cc1ccco1)S(=O)(=O)c1ccccc1Br,inactive,–
Cc1noc(C)c1-c1nc(Nc2ccccc2)c2ccccc2n1,–,0.194% [at 60.1 µM] (inactive)
O=C(c1cnccn1)N1CCC2(CCCN(Cc3ccccc3)C2)CC1,inactive,–
Nc1nc2c(nc(Cl)n2C2OC(CO)C(O)C2O)c(=O)[nH]1 (stereo not drawn),inactive,–
Cc1ccc(-c2nnc(SCC(=O)NCc3ccccc3)nc2-c2ccc(C)cc2)cc1,inactive,–
COc1ccccc1CNc1ncnc2ccc(-c3ccc4c(c3)OCO4)cc12,inactive,–
COCCNc1ccnc(-c2cccc(NS(C)(=O)=O)c2)n1,inactive,–
CCc1ccc(NC(=O)C2CCCN2S(=O)(=O)c2ccc3nc(-c4ccccc4)[nH]c3c2)cc1 (stereo not drawn),89.1 µM (active),–
COC(=O)[C@@H]1CC2=CC(=O)CC[C@]2(C)[C@@]23O[C@@H]2C[C@@]2(C)[C@@H](CC[C@@]24CCC(=O)O4)[C@H]13,inactive,–
O=C1OC(C(O)CO)C(O)=C1O (stereo not drawn),inactive,–
COc1ccc2[nH]c(C(=O)N/N=C/c3cc(OC)c(OC)c(OC)c3)cc2c1,50.1 µM (active),–
CN(C)c1cccc2ccccc12,inactive,–
CN(C(=O)COC(=O)c1cc(-c2ccco2)nc2ccccc12)C1CCS(=O)(=O)C1 (stereo not drawn),20 µM (active),–
Oc1cc(O)c2c(c1)OC(c1ccc(O)c(O)c1)C(O)C2 (stereo not drawn),3.16 µM (active),–
COc1cc2nc(N3CCCN(C)CC3)nc(NC3CC3)c2cc1OC,inactive,–
Cc1ccc(S(=O)(=O)N2CCCC2C(=O)OCc2nc3sc(C)c(C)c3c(=O)[nH]2)cc1 (stereo not drawn),inactive,–
Cc1ccccc1-c1ccc(C(=O)O)s1,inactive,–
COc1ccc(S(=O)(=O)NC(C)c2ccccc2)cc1C(=O)N1CCCCC1 (stereo not drawn),inactive,–
O=C(Nc1cccc(F)c1)N1CCC2(CC1)CCN(S(=O)(=O)c1ccccc1)CC2,inactive,–
COc1cc(C(=O)N2CCOCC2)cc(OC)c1OC,–,-0.831% [at 19.4 µM] (inactive) and 0.0712% [at 19.4 µM] (inactive)

SMILES,Potency,"activity, negative = inhibition"
CC[C@H](C)[C@H](NC(=O)[C@@H](N)CCC(=O)O)C(=O)N[C@@H](CC(C)C)C(=O)N[C@@H](CC(=O)O)C(=O)N[C@H](C(=O)N1CCC[C@H]1C(=O)N[C@@H](CO)C(=O)N[C@H](C(=O)O)[C@@H](C)O)C(C)C,inactive,–
CC(C)c1ccc2c(c1)c(SC(C)(C)C)c(CC(C)(C)C(=O)O)n2Cc1ccc(Cl)cc1,29.9 µM (active) and 79.4 µM (active),–
Cc1cnc(CNc2cc(-c3c(C)noc3C)ncn2)cn1,inactive,–
CCOc1ccccc1C1NC(=O)NC(C)=C1C(=O)OCc1ccco1 (stereo not drawn),inactive,–
COc1ccc(NC(=O)CSc2nc3ccccc3[nH]2)cc1,inactive,–
CC(C)c1ccc(Nc2nnc(SCC(=O)c3nnc(-c4ccccc4)o3)s2)cc1,79.4 µM (active),–
COc1ccc(/C=C/C(=O)c2cc(Br)ccc(=O)c2O)cc1,25.1 µM (active),–
CC1(C)O[C@@H]2C[C@@H]3[C@H]4C[C@@H](F)C5=CC(=O)C=C[C@]5(C)[C@@]4(F)[C@@H](O)C[C@]3(C)[C@]2(C(=O)CO)O1,inactive,–
Cc1ccc(Nc2nnc(-c3ccc(C)c(S(=O)(=O)N4CCCCC4)c3)c3ccccc23)cc1,inactive,–
CCc1c2c(nc3ccc(O)cc13)-c1cc3c(c(=O)n1C2)COC(=O)[C@]3(O)CC,inactive,–
COc1ccc(/C=C/c2ccnc3ccccc23)cc1OC,inactive,–
CC(C)(C)n1ncc2c(=O)n(Cc3ccc(C(=O)c4ccccc4)cc3)cnc21,inactive,–
N#Cc1ccc(CN2CCCC3(CCN(C(=O)c4ccco4)CC3)C2)cc1,inactive,–
CC[C@H](C)[C@H](NC(=O)[C@H](CCCNC(=N)N)NC(=O)[C@H](CCCNC(=N)N)NC(=O)[C@H](CC(C)C)NC(=O)[C@H](Cc1ccccc1)NC(=O)CNC(=O)CNC(=O)[C@@H](N)Cc1ccc(O)cc1)C(=O)N[C@@H](CCCNC(=N)N)C(=O)N1CCC[C@H]1C(=O)N[C@@H](CCCCN)C(=O)N[C@@H](CC(C)C)C(=O)N[C@@H](CCCCN)C(=O)N[C@@H](Cc1c[nH]c2ccccc12)C(=O)N[C@@H](CC(=O)O)C(=O)N[C@@H](CC(N)=O)C(=O)N[C@@H](CCC(N)=O)C(=O)O,inactive,–
COc1ccc(-c2c(C)c3ccc(O)c(CN4CCN(C)CC4)c3oc2=O)cc1OC,inactive,–
O=C(Nc1ccccc1C(F)(F)F)c1nc(S(=O)(=O)Cc2ccccc2F)ncc1Cl,inactive,–
O=C(CSC(=S)N1CCCCC1)c1c(F)cccc1F,inactive,–
CN(c1ccccc1)S(=O)(=O)c1ccc(Cl)c(C(=O)OCC(=O)N2CCOCC2)c1,inactive,–
C[C@@H]1O[C@@H](OC[C@H]2O[C@@H](Oc3c(-c4ccc(O)cc4)oc4cc(O)cc(O)c4c3=O)[C@H](O)[C@@H](O)[C@@H]2O)[C@H](O)[C@H](O)[C@H]1O,inactive,–
N#Cc1ccc[n+](CC(=O)c2ccc(O)c(O)c2)c1,0.891 µM (active),–
CCOC(OCC)OCC,inactive,–
Cn1c(N)c(C(=O)COC(=O)c2ccccc2NCc2ccco2)c(=O)n(C)c1=O,inactive,–
CC(C)C1N=C2c3ccccc3N=C(SCC(=O)c3ccc(O)c(O)c3)N2C1=O (stereo not drawn),20 µM (active),–
CC1OC(OCC2OC(Oc3c(-c4ccc(O)c(O)c4)oc4cc(O)cc(O)c4c3=O)C(O)C(O)C2O)[C@@H](O)C(O)C1O (stereo partly drawn),10 µM (active),–
O=C(c1cccc(F)c1)N1CCC2(CCCN(Cc3ccncc3)C2)CC1,–,-4.21% [at 60.1 µM] (inactive)
COc1cc(OC)c2c(c1Cl)OC1(C2=O)C(O)=CC(=O)CC1C (stereo not drawn),inactive,–

SMILES,Potency,"activity, negative = inhibition"
CC1(C)CC(=O)c2cc(C(=O)NCc3ccccc3)c(=O)[nH]c2C1,inactive,–
Cc1nnc2n1N=C(c1ccc3c(c1)NC(=O)CO3)CS2,inactive,–
CC(C)C(NS(=O)(=O)c1ccc(-c2ccc(Br)cc2)cc1)C(=O)O (stereo not drawn),inactive,–
COc1ccc(-n2c(SCC(=O)NCc3ccco3)nnc2-c2c[nH]c3ccccc23)cc1,inactive,–
COc1ccccc1CNc1ccnc(-c2c(C)noc2C)n1,inactive,–
CCNc1ncc2ncc(=O)n(Cc3cccc(OC)c3)c2n1,inactive,–
CCOc1cccc(CC(=O)N2CCc3c([nH]c4ccccc34)C2c2ccc(F)cc2)c1OCC (stereo not drawn),inactive,–
C[N+]1(CC(=O)c2cccs2)CCOCC1,inactive,–
CN(Cc1ccco1)c1ncncc1-c1ccoc1,inactive,–
Cc1ccc(-c2ncc(Cl)cc2-c2ccc(S(C)(=O)=O)cc2)cn1,inactive,–
CC(=O)c1ccc(S(=O)(=O)N2CCC(Oc3ccc(-n4cnnn4)cc3)CC2)cc1,inactive,–
O=C(c1cc(C(F)(F)F)cc(C(F)(F)F)c1)N1CCC2(CCCN(c3ccccn3)C2)CC1,inactive,–
CC(C)[C@@H]1NC(=O)[C@H](Cc2ccccc2)NC(=O)[C@@H](CC(=O)O)NC(=O)CNC(=O)[C@H](CCCNC(=N)N)NC1=O,–,4% [at 19.4 µM] (inactive)
O=c1ccn([C@@H]2O[C@H](COP(=O)(O)OP(=O)(O)OP(=O)(O)O)[C@@H](O)[C@H]2O)c(=O)[nH]1,–,4.9% [at 19.4 µM] (inactive)
O=C(c1cc2cc(Br)cc(Br)c2oc1=O)N1CCOCC1,inactive,–
C=C1C=C(C(F)F)n2ncc(C(=O)NCCc3ccccc3OC)c2N1,inactive,–
Cc1c(CCO)sc[n+]1CC(=O)c1ccc2ccccc2c1,inactive,–
COc1cccc(NC(=O)COC(=O)/C=C/c2ccco2)c1,79.4 µM (active),–
CC(C)(C)C1CCC(NC(=O)c2cnn3c2NC(=C2CC2)C=C3C(F)F)CC1 (stereo not drawn),inactive,–
COCCn1c(SCC(=O)N2CCCCCC2)nc2c(c1=O)SCC2,inactive,–
Oc1ccc2c(c1)OCC1c3cc4c(cc3OC21)OCO4 (stereo not drawn),inactive,–
N#Cc1ccc[n+](CC(=O)c2ccc(F)cc2)c1,inactive,–
O=c1c(-c2ccc(F)cc2)nc2cnc(N3CCOCC3)nc2n1-c1ccccc1,inactive,–
C=CC1=C(C(=O)O)N2C(=O)[C@@H](NC(=O)/C(=N\OCC(=O)O)c3csc(N)n3)[C@H]2SC1,50.1 µM (active),–
CS(=O)c1ccc(/C=C2\C=Cc3ccccc32)cc1 (stereo not drawn),inactive,–
